# Source: PubChem
# Only a selection was taken, and hits are over-represented in it overall.
# Cycloheximide cs – counter-screen for Shiga toxin inhibitors: cycloheximide protein synthesis inhibition; cell reporter, cycloheximide protein synthesis inhibition counterscreen; max response, %; AID 2314; 300,000 compounds, 12% hits; in the data active = max response mostly above about 13%, no sharp cut-off; inactive = mostly below about 14%; note: read at 38.3 µM for the half of the compounds with a filed dose; 0% is about no effect
# LmPK inhibitor – LmPK (Leishmania mexicana) enzyme inhibition | Q27686 | purified LmPK, Kinase-Glo ATP luminescence, 1 h | Potency, µM (highest dose often 57.5 µM), for inactives: at the highest dose activity change, negative = inhibition, usual class: inhibitors | 290,000 compounds, 0.37% hits; note: potency is the fitted concentration of half-maximal effect; % is set by controls: 0 for no effect and ±100 for the full control effect
# Target sequence (Q27686 whole entry, looked up): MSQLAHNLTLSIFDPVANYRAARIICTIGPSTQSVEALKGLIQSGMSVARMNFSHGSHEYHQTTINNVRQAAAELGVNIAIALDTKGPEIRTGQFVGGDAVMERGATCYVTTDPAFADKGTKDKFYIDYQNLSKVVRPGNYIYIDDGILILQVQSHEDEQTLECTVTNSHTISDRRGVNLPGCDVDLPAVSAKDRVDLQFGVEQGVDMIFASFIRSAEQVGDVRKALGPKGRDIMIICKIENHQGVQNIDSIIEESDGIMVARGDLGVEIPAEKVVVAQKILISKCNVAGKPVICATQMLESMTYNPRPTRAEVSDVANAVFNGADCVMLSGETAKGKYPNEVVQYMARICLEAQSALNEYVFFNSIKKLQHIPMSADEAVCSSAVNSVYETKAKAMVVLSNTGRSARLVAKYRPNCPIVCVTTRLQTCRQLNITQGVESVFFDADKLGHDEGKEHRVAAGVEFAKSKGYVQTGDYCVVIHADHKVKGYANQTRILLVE
#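 qHTS format; LmPK 0.1 nM; substrates PEP 0.5 mM and ADP 0.1 mM. One-hour room-temperature incubation, then coupled luciferase luminescence; 0.5 nM enzyme wells mark activation.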
# Giardia FBPA inh – Giardia lamblia aldolase inhibition; purified Giardia FBPA; Potency, µM (series often up to 59.6 µM), for the others: at the top dose activity, negative = inhibition, hits mostly inhibitors; 290,000 compounds, 0.71% hits; A8B2U2; note: potency is the fitted concentration of half-maximal effect; % is set by controls: 0 for no effect and ±100 for the full control effect; nearly all actives have a fitted effect of over 55% in size
#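 Giardia FBPA (40 nM reagent) was preincubated 10 min at RT with compound (up to 57.5 uM final), then substrate plus GAPDH/TPI/NAD/arsenate coupling system with diaphorase/resazurin was added; resorufin fluorescence (525/598 nm) was read after 20 min.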
# RE007 growth inh – less growth of the S. pombe RE007 Vpr strain; Potency, µM (series often up to 92.2 µM), inactives show at the top dose activity change, negative = less growth, usual class: inhibitors; AID 651644; 360,000 compounds, 0.21% hits; S. pombe RE007 Vpr strain, BacTiter-Glo ATP luminescence, 24 h; active = well fitted falling curve with a large enough effect; inconclusive = small, poorly fitted or top-dose-only effect; inactive = no such curve, though single readings can be large or run the other way; note: potency is the fitted concentration of half-maximal effect; % is set by controls: 0 for no effect and ±100 for the full control effect; nearly all actives have a fitted effect of over 50% in size
#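 Fission yeast strain RE007, carrying one chromosomally integrated HIV-1 vpr copy, was seeded at OD 0.01 in PMG+AL medium with 23 nL pinned compound. After 24 h at 30 °C and 99% humidity, viability was read by BacTiter-Glo luminescence.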
# Shiga toxin inh – Shiga toxin inhibition. inhibition, % at 38.7 µM. AID 2315. 290,000 compounds, 9.2% hits. Vero cells, Shiga toxin protein synthesis inhibition reporter; in the data active = inhibition mostly above about 28%, no sharp cut-off; inactive = mostly below about 43%; note: 0% is about no effect
# TbPYK inhibitor – blocks Trypanosoma brucei pyruvate kinase. Q57TT1. TbPYK enzyme, Kinase-Glo Plus ATP luminescence, 45 min. Potency, µM (titrated, usually from 76.8 µM), without a hit: at the highest dose activity, negative = inhibition, hits mostly inhibitors. 410,000 compounds, 0.12% hits. AID 624173; note: potency is the fitted concentration of half-maximal effect; % is set by controls: 0 for no effect and ±100 for the full control effect; nearly all actives have a fitted effect of over 50% in size
#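 Screened from lowest to highest concentration, compounds were pinned into TbPYK/substrate mixtures, and ADP (130 uM final) was added. Plates sat at room temperature for 45 min prior to Kinase-Glo Plus detection by luminescence.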
# * = called active by the depositor; ? = inconclusive; · = not tested or not shown; [ ] = another dose, or the depositor's remark. Unless noted, calls come from the whole dose curve; as a rule, active = well fitted curve in the direction sought with a large enough effect; inconclusive = small, poorly fitted or top-dose-only effect, or another doubt; inactive = no such curve, though single readings can be large; an effect the other way counts as inactive or inconclusive.
SMILES,Cycloheximide cs,LmPK inhibitor,Giardia FBPA inh,RE007 growth inh,Shiga toxin inh,TbPYK inhibitor
Cc1cc(Cl)ccc1NC(=S)NCc1ccc(Cl)cc1,-1,0%,11%,-5%,10,3%
Cc1ccc(OCc2nc(-c3ccccn3)n[nH]2)cc1,32*,-3%,?,-29%,52,1%
CCN(CC)C(=O)c1cccc(-c2csc(C(O)c3cccc(Cl)c3)n2)c1 (configuration not stated),·,·,·,8%[18.4 µM],·,-14%
O=C(Nc1ccccc1C(=O)N/N=C/c1ccncc1)c1ccccc1,22,25µM*,-1%,8.9µM*,17,?
CCOc1ccc(CCNC(=O)CN2C(=O)COc3ccc(S(=O)(=O)N4CCC(C)CC4)cc32)cc1,·,·,·,·,·,-5%
Cn1c(SCc2ccccn2)nnc1-c1cnccn1,38*,-5%,-8%,-18%,57*,6%
N/C(=N\c1nc2ccccc2o1)NC(=O)c1ccc(F)cc1,32*,-12%,7%,8%,72*,0%
COc1ccc2cc(/C(C)=N/NC(=S)Nc3cc(S(=O)(=O)N4CCOCC4)ccc3N3CCOCC3)ccc2c1,21*,-1%,2%,·,44,·
S=C(Nc1ccccn1)Nc1ccccc1Cl,35*,6%,-20%,-3%,72*,1%
COc1cccc2sc(NN)nc12,5,0%[11.5 µM],-29%,0%,-5,-16%
Cc1ccc(NC(=O)CSc2nc3ccccc3nc2Cc2ccccc2)c(C)c1,·,·,·,·,·,-2%
COCCCNc1nc2c(c(=O)[nH]c(=O)n2C)n1CC(O)COc1ccc(Cl)cc1 (configuration not stated),·,·,·,·,·,-8%
COc1ccc(N2CCN(C(=O)CCc3c(C)nc4c(-c5ccccc5)c(C)nn4c3C)CC2)cc1,·,·,·,·,·,-7%
O=C(Nc1nnc(SCc2ccccc2)s1)c1cccc([N+](=O)[O-])c1,5,-9%,?,-2%,11,-8%
COc1ccc(N(CCC#N)C(=O)/C(C#N)=C\c2cccs2)cc1,20*,4%,-1%,-7%,41,-3%
COc1ccc2nc(NC(=O)CS(=O)(=O)c3ccc(C)cc3)sc2c1,4,-5%,3%,-15%,6,-1%
Cc1ccnc(NC(=O)CNC(=O)c2ccccc2Br)c1,52*,-16%,·,-8%,54*,4%
Cc1c(Cl)cccc1NC(=O)c1oc2ccc(S(=O)(=O)N3CCCCCC3)cc2c1C,·,·,·,·,·,2%
COC(=O)c1cc(-c2ccc(C)o2)nc2ccccc12,-2,-13%,-15%,11µM*,12,22µM*
O=C1CCCCCN1Cc1nnc(SCc2nc3ccccc3s2)n1-c1ccccn1,74*,-1%,-16%,-12%,92*,-10%
O=S(=O)(NCc1ccco1)c1ccc2c(c1)Cc1ccccc1-2,48*,2%,-1%,1%,41*,-8%
C=CCOc1cccc(C(=O)N2CCCC(CCC(=O)NCc3ccccc3F)C2)c1 (configuration not stated),29*,-3%,-1%,-6%,73,3%
O=C(O)c1ccccc1-c1nc2ccccc2[nH]1,1,-17%,-14%,9%,39,0%
Cc1cccc(-c2nnc(SCC(=O)C(C)(C)C)n2C)c1,37*,4%,5%,4%,73*,0%
COc1ccc(CNc2nc3ccc(C)cc3s2)c(OC)c1OC,15*,-8%,8%,?,41*,3%
SMILES,Cycloheximide cs,LmPK inhibitor,Giardia FBPA inh,RE007 growth inh,Shiga toxin inh,TbPYK inhibitor
O=C(CCBr)Nc1cccc2cccnc12,4,·,·,·,4,·
O=C(COC(=O)c1ccc(-c2cnc3ccccc3n2)cc1)c1ccccc1,11,6%,5%,-4%,10,3%
O=C(NCC(=O)N1CC(O)CC1C(=O)N1CC(O)CC1C(=O)OCc1ccccc1)OCc1ccccc1 (configuration not stated),20,2%,9%,7%,88*,2%
Cc1ccc2nc(-c3ccc(Cl)c(NC(=O)COc4ccc(C(C)C)cc4)c3)oc2c1,·,·,·,·,·,-6%
O=[N+]([O-])c1ccc(-c2nc3ccc([N+](=O)[O-])cc3[nH]2)cc1,40*,3%,-19%,-16%,96,-1%
CCC(CCC(=O)Nc1cccc([N+](=O)[O-])c1)C(=O)O (configuration not stated),-2,0%,3%,-5%,-14,-13%
CCOC(=O)c1ccc(NC(=S)NC(=O)c2nn(CC)cc2Br)cc1,-3,0%,3%,3%,18,-5%
CCC(O)c1cc2c(cc1NC(=O)c1ccc(C)cc1)OCCO2 (configuration not stated),17,-5%,-6%,2%,34,-2%
COc1ccc(-n2c(SCc3ccccc3)nc3c([nH]c4ccccc43)c2=O)cc1,·,·,·,·,·,-14%
COc1cc(C(=O)Cc2nc3ccccc3n2C)cc(OC)c1OC,8,3%,13%,-18%,21,-15%
COc1cccc2cc(C(=O)Nc3cc(C)cc(C)c3)/c(=N/NS(=O)(=O)c3ccccc3)oc12,9,13%,·,11%,15,0%
CCc1nonc1NC(=O)c1oc2ccccc2c1C,36*,-2%,·,-17%,24,-2%
CCc1ccccc1NC(=O)c1cc(C2CC2)on1,11*,-6%,0%,-20%,47,-5%
COc1ccc(-c2noc(CNC(=O)c3ccoc3C)n2)cc1,3,-8%,16%,15%,-3,0%
C/C(=N/NC(=O)c1cccc(N2CCCC2=O)c1)c1ccncc1,48*,0%,1%,9%,55*,2%
Cn1c(=O)c(=O)n(C)c2cc(N3CCCC3)c(NC(=O)c3ccc(C(C)(C)C)cc3)cc21,·,·,·,·,·,1%
O=c1[nH]nc(Cc2ccc3ccccc3n2)c2ccccc12,28*,-1%,-2%,8%,36*,0%
CCOC(=O)C1=CC[C@H]2c3c(c4ccccc4n3C)C(=O)C1N2C(=O)OC(C)(C)C,·,·,·,1%,·,4%
CCOc1ccc(NC(=O)Cn2cc(C(=O)c3ccc(OCC)cc3)c(=O)c3cc4c(cc32)OCCO4)cc1,·,·,·,·,·,-5%
COc1cc(CN2CCc3ccccc3C2)ccc1O,30*,-1%,?,-2%,54*,-6%
CCc1ccc(N(C)S(=O)(=O)c2ccc3[nH]cc(C(=O)NCC4CCCO4)c(=O)c3c2)cc1 (configuration not stated),·,·,·,·,·,3%
O=C(Nc1cccc(S(=O)(=O)N2CCCCC2)c1)c1ccccn1,27*,-3%,-12%,1%,26,2%
O=[N+]([O-])c1cccc(-c2ncc3ccccn23)c1,31*,1%,-4%,-18%,68*,-2%
